# Calls of active or inactive are those of the source. How the source made its calls: active means hit-call score of the fitted dose curve at least 0.9, where 1 is the maximum; inactive means score below 0.9.
# Key:
# [1] = read-out: Macrophage colony-stimulating factor (MCSF), CSF1 (gene 1435); test: BSK_hDFCGF_MCSF: BioMAP Diversity Plus: hDFCGF Assay for Macrophage colony-stimulating factor (MCSF) Biomarker Activity (AID 2283060); conditions: primary human foreskin fibroblasts; actives raise or lower the signal
# In short: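 M-CSF levels read by ELISA at 24 h post-dosing in human skin fibroblasts. Parallel cultures stained with SRB assessed cytotoxicity at the same time point; response fitted in both directions against the DMSO baseline.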
# [2] = BSK_hDFCGF_SRB: Viability Assessment in the BioMAP Diversity Plus: hDFCGF Assay (AID 2283061); conditions: primary human foreskin fibroblasts;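 further: cells exposed to compound for 24 h before the read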
# In short: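 Viability was read as total protein: after 10% TCA fixation, wells were stained with 0.1% sulforhodamine B and read at 560 nm. Primary human foreskin fibroblasts were dosed for 24 h, with bidirectional fitting versus DMSO.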
# [3] = read-out: TIMP metallopeptidase inhibitor 1 (TIMP1), TIMP1 (gene 7076); test: BSK_hDFCGF_TIMP1: BioMAP Diversity Plus: hDFCGF Assay for TIMP metallopeptidase inhibitor 1 (TIMP1) Biomarker Activity (AID 2283062); conditions: primary human foreskin fibroblasts; actives raise or lower the signal
# In short: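 TIMP-1 measured by ELISA 24 h after chemical dosing of primary human skin fibroblasts, with gain or loss fitted relative to DMSO. Parallel SRB staining (560 nm) monitored overt cytotoxicity.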
# [4] = read-out: Monokine induced gamma interferon (MIG), CXCL9 (gene 4283); test: BSK_hDFCGF_MIG: BioMAP Diversity Plus: hDFCGF Assay for Monokine induced gamma interferon (MIG) Biomarker Activity (AID 2283063); conditions: primary human foreskin fibroblasts; actives raise or lower the signal
# In short: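 Human primary foreskin fibroblasts in the hDFCGF system, exposed to test chemical for 24 h; MIG measured by ELISA. Bidirectional curve fitting against DMSO negative control as activity baseline.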
# [5] = read-out: Matrix Metallopeptidase 1 (MMP1), MMP1 (gene 4312); test: BSK_hDFCGF_MMP1: BioMAP Diversity Plus: hDFCGF Assay for Matrix Metallopeptidase 1 (MMP1) Biomarker Activity (AID 2283064); conditions: primary human foreskin fibroblasts; actives raise or lower the signal
# In short: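 Primary human foreskin fibroblasts exposed to chemicals for 24 h; MMP1 measured by ELISA. Cytotoxicity tracked by SRB staining in parallel cultures; bidirectional fit relative to DMSO.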
# [6] = read-out: Vascular cell adhesion molecule 1 (VCAM1), VCAM1 (gene 7412); test: BSK_hDFCGF_VCAM1: BioMAP Diversity Plus: hDFCGF Assay for Vascular cell adhesion molecule 1 (VCAM1) Biomarker Activity (AID 2283065); conditions: primary human foreskin fibroblasts; actives raise or lower the signal;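 on AC50: VCAM-1 protein level quantified by ELISA after 24 h chemical exposure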
# In short: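 ELISA readout of VCAM-1 on human dermal fibroblast primary cultures, 24 h after chemical exposure. Gain or loss of signal fitted in both directions against DMSO baseline.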
# [7] = read-out: Plasminogen activator inhibitor-1 (PAI1), SERPINE1 (gene 5054); test: BSK_hDFCGF_PAI1: BioMAP Diversity Plus: hDFCGF Assay for Plasminogen activator inhibitor-1 (PAI1) Biomarker Activity (AID 2283066); conditions: primary human foreskin fibroblasts; actives raise or lower the signal
# In short: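 Human foreskin fibroblasts in the hDFCGF system were dosed with compound for 24 h; PAI-1 was quantified by ELISA. Bidirectional curve fitting used DMSO as negative control and baseline.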
# [8] = read-out: Intercellular Adhesion Molecule 1 (ICAM1), ICAM1 (gene 3383); test: BSK_KF3CT_ICAM1: BioMAP Diversity Plus: KF3CT Assay for Intercellular Adhesion Molecule 1 (ICAM1) Biomarker Activity (AID 2283067); conditions: primary human keratinocytes with fibroblasts; actives raise or lower the signal
# In short: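 Cell-surface ICAM-1 was measured by ELISA 24 h after dosing primary human skin keratinocytes co-cultured with fibroblasts. Parallel SRB staining tracked overt cytotoxicity. Gain or loss of signal was fitted relative to DMSO.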
# [9] = read-out: Interferon-gamma inducible Protein 10 (IP10), CXCL10 (gene 3627); test: BSK_KF3CT_IP10: BioMAP Diversity Plus: KF3CT Assay for Interferon-gamma inducible Protein 10 (IP10) Biomarker Activity (AID 2283068); conditions: primary human keratinocytes with fibroblasts; actives raise or lower the signal
# In short: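 In a primary skin co-culture of keratinocytes and fibroblasts, IP-10 is quantified by ELISA at 24 h after dosing. SRB staining of parallel wells monitors overt toxicity. Curves are fitted both directions against DMSO.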
# [10] = BSK_KF3CT_SRB: Viability Assessment in the BioMAP Diversity Plus: KF3CT Assay (AID 2283069); conditions: primary human keratinocytes with fibroblasts;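 further: total protein by sulforhodamine B staining as a cytotoxicity measure; read 24 h after compound addition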
# In short: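 Human keratinocyte and foreskin fibroblast co-culture exposed to chemical for 24 h. Total protein measured in parallel cultures by 0.1% sulforhodamine B staining after 10% TCA fixation, read at 560 nm; bidirectional fit relative to DMSO.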
# [11] = read-out: Interleukin-1 alpha (IL1a), IL1A (gene 3552); test: BSK_KF3CT_IL1a: BioMAP Diversity Plus: KF3CT Assay for Interleukin-1 alpha (IL1a) Biomarker Activity (AID 2283070); conditions: primary human keratinocytes with fibroblasts; actives raise or lower the signal
# In short: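 Primary human keratinocyte plus foreskin fibroblast co-culture, dosed and measured at 24 h in 96-well plates. IL-1a level quantified by ELISA; bidirectional fit relative to DMSO.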
# [12] = read-out: TIMP metallopeptidase inhibitor 2 (TIMP2), TIMP2 (gene 7077); test: BSK_KF3CT_TIMP2: BioMAP Diversity Plus: KF3CT Assay for TIMP metallopeptidase inhibitor 2 (TIMP2) Biomarker Activity (AID 2283071); conditions: primary human keratinocytes with fibroblasts; actives raise or lower the signal
# In short: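 Human primary keratinocyte/foreskin fibroblast co-culture dosed with chemical and sampled at 24 h. TIMP-2 levels quantified by ELISA; bidirectional fitting against DMSO negative control as baseline.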
# [13] = read-out: Transforming growth factor beta 1 (TGFb1), TGFB1 (gene 7040); test: BSK_KF3CT_TGFb1: BioMAP Diversity Plus: KF3CT Assay for Transforming growth factor beta 1 (TGFb1) Biomarker Activity (AID 2283072); conditions: primary human keratinocytes with fibroblasts; actives raise or lower the signal
# In short: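 Human keratinocyte plus foreskin fibroblast primary co-culture, dosed with chemical for 24 h. TGF-b1 quantified by ELISA. Activity fitted bidirectionally against DMSO negative control as baseline.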
# [14] = read-out: C-C motif chemokine 2 (Homo sapiens) (UniProt P13500); test: BSK_KF3CT_MCP1: BioMAP Diversity Plus: KF3CT Assay for Monocyte Chemoattractant Protein 1 (MCP1/CCL2) Biomarker Activity (AID 2283073); conditions: primary human keratinocytes with fibroblasts; actives raise or lower the signal
# In short: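 ELISA read-out of MCP-1, 24 h post-dose, in primary human skin keratinocytes co-cultured with fibroblasts. Parallel SRB staining monitors cytotoxicity; changes fitted both directions relative to DMSO.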
# [15] = read-out: Matrix Metallopeptidase 9 (MMP9), MMP9 (gene 4318); test: BSK_KF3CT_MMP9: BioMAP Diversity Plus: KF3CT Assay for Matrix Metallopeptidase 9 (MMP9) Biomarker Activity (AID 2283074); conditions: primary human keratinocytes with fibroblasts; actives raise or lower the signal;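 on AC50: MMP9 protein level quantified by ELISA in the co-culture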
# In short: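 Human keratinocyte and foreskin fibroblast co-culture exposed to chemicals for 24 h; MMP9 biomarker measured by ELISA, bidirectional fitting relative to DMSO; cytotoxicity tracked by SRB total protein staining in parallel cultures.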
# [16] = read-out: urokinase plasminogen activator (uPA), PLAU (gene 5328); test: BSK_KF3CT_uPA: BioMAP Diversity Plus: KF3CT Assay for urokinase plasminogen activator (uPA) Biomarker Activity (AID 2283075); conditions: primary human keratinocytes with fibroblasts; actives raise or lower the signal
# In short: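 Primary human keratinocyte/foreskin fibroblast co-culture exposed to chemical; uPA measured by ELISA at 24 h. Bidirectional fit versus DMSO, with parallel SRB total-protein staining for cytotoxicity.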
# [17] = read-out: CD40, CD40 (gene 958); test: BSK_LPS_CD40: BioMAP Diversity Plus: LPS Assay for CD40 Biomarker Activity (AID 2283076); conditions: primary human HUVEC with PBMC; actives raise or lower the signal
# In short: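 In the LPS system of human endothelial cells with peripheral blood mononuclear cells, CD40 levels were read by ELISA 24 h post-treatment. Signal changes in either direction were fitted against the DMSO baseline, with parallel SRB protein staining.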
# [18] = read-out: E-selectin (Homo sapiens) (UniProt P16581); test: BSK_LPS_Eselectin: BioMAP Diversity Plus: LPS Assay for Eselectin Biomarker Activity (AID 2283077); conditions: primary human HUVEC with PBMC; actives raise or lower the signal
# In short: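 E-selectin ELISA on LPS-stimulated endothelial cell/PBMC co-cultures, read 24 h post-treatment; gains and losses fitted against DMSO. Parallel SRB staining (0.1% SRB after 10% TCA fixation, 560 nm) flags overt cytotoxicity.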
# [19] = read-out: Interleukin-8 (IL8), CXCL8 (gene 3576); test: BSK_LPS_IL8: BioMAP Diversity Plus: LPS Assay for Interleukin-8 (IL8) Biomarker Activity (AID 2283078); conditions: primary human HUVEC with PBMC; actives raise or lower the signal
# In short: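 ELISA read-out of IL-8 after 24 h chemical treatment of LPS-activated endothelial/PBMC human primary co-cultures. Changes either up or down relative to DMSO; overt cytotoxicity checked by sulforhodamine B staining in parallel wells.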
# [20] = BSK_LPS_SRB: Viability Assessment in the BioMAP Diversity Plus: LPS Assay (AID 2283079); conditions: primary human HUVEC with PBMC;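 further: total protein by sulforhodamine B absorbance as a cytotoxicity measure; measured one day after compound addition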
# In short: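 SRB viability endpoint: cells fixed with 10% TCA, stained with 0.1% SRB, read at 560 nm, 24 h post-dose. HUVEC/PBMC co-culture; signal change in either direction scored relative to DMSO.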
# Sequence of E-selectin (Homo sapiens) (P16581 whole entry, looked up): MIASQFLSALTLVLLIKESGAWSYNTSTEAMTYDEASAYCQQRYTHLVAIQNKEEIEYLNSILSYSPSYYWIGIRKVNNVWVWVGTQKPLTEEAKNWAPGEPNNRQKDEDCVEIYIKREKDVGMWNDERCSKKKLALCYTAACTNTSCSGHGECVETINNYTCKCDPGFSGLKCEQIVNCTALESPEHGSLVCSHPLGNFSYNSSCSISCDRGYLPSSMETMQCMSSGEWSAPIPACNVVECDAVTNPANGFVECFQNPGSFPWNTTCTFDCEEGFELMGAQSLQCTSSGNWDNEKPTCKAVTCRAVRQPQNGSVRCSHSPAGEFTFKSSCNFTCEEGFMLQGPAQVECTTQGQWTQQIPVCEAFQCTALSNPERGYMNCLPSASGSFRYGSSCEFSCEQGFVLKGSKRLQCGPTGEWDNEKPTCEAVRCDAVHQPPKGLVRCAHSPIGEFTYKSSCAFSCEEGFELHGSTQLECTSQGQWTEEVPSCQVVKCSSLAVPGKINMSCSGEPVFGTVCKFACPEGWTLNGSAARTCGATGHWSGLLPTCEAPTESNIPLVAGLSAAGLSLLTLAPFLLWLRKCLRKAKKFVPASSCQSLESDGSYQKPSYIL
smiles,measurement,setting,value
CCOP(=O)(SC(C)CC)N1CCSC1=O (centres undefined),outcome,[1],inactive
same,outcome,[2],inactive
same,outcome,[3],inactive
same,outcome,[4],inactive
same,outcome,[5],inactive
same,outcome,[6],inactive
same,outcome,[7],inactive
same,outcome,[8],inactive
same,AC50,[9],0.704 µM (active)
same,outcome,[10],inactive
same,outcome,[11],inactive
same,outcome,[12],inactive
same,outcome,[13],inactive
same,outcome,[14],inactive
same,outcome,[15],inactive
same,outcome,[16],inactive
same,outcome,[17],inactive
same,outcome,[18],inactive
same,outcome,[19],inactive
same,outcome,[20],inactive
N#CSCSC#N,AC50,[1],1.93 µM (active)
same,AC50,[2],0.66 µM (active)
same,outcome,[3],inactive
same,AC50,[4],1.78 µM (active)
same,AC50,[5],3.17 µM (active)
same,AC50,[6],1.71 µM (active)
same,AC50,[7],2.32 µM (active)
same,AC50,[8],5.57 µM (active)
same,AC50,[10],4.78 µM (active)
same,AC50,[11],8.09 µM (active)
same,AC50,[12],5.72 µM (active)
same,AC50,[13],5.17 µM (active)
same,AC50,[14],5.31 µM (active)
same,AC50,[15],6.04 µM (active)
same,AC50,[16],6.91 µM (active)
same,AC50,[17],5.33 µM (active)
same,AC50,[18],6.28 µM (active)
same,AC50,[19],5.94 µM (active)
same,AC50,[20],5.37 µM (active)
C#CCC1=C(C)C(OC(=O)C2C(C=C(C)C)C2(C)C)CC1=O (centres undefined),AC50,[1],29.2 µM (active)
same,AC50,[2],33.3 µM (active)
same,outcome,[3],inactive
same,AC50,[4],37 µM (active)
same,AC50,[5],31.6 µM (active)
same,AC50,[6],34.8 µM (active)
same,AC50,[7],32 µM (active)
same,outcome,[8],inactive
same,outcome,[9],inactive
same,AC50,[10],22.3 µM (active)
same,outcome,[11],inactive
same,outcome,[12],inactive
same,outcome,[13],inactive
same,outcome,[14],inactive
same,outcome,[15],inactive
same,outcome,[16],inactive
same,AC50,[17],20 µM (active)
same,AC50,[18],28.4 µM (active)
same,AC50,[19],26.7 µM (active)
same,AC50,[20],29.1 µM (active)
CON=C(C(=O)OC)c1ccccc1CON=C(C)c1cccc(C(F)(F)F)c1,outcome,[1],inactive
same,AC50,[2],4.21 µM (active)
same,AC50,[3],5.26 µM (active)
same,outcome,[4],inactive
same,AC50,[5],2.74 µM (active)
same,outcome,[6],inactive
same,AC50,[7],4 µM (active)
same,outcome,[8],inactive
same,AC50,[9],18 µM (active)
same,outcome,[10],inactive
same,outcome,[11],inactive
same,outcome,[12],inactive
same,outcome,[13],inactive
same,AC50,[14],6.61 µM (active)
same,AC50,[15],3.97 µM (active)
same,outcome,[16],inactive
same,AC50,[17],13.5 µM (active)
same,AC50,[18],0.25 µM (active)
same,AC50,[19],3.35 µM (active)
same,AC50,[20],6.96 µM (active)
FC(F)C(F)(F)OCC(Cn1cncn1)c1ccc(Cl)cc1Cl (centres undefined),AC50,[1],23.4 µM (active)
same,outcome,[2],inactive
same,outcome,[3],inactive
same,outcome,[4],inactive
same,outcome,[5],inactive
same,outcome,[6],inactive
same,AC50,[7],19.4 µM (active)
same,outcome,[8],inactive
same,outcome,[9],inactive
same,outcome,[10],inactive
same,outcome,[11],inactive
same,outcome,[12],inactive
same,outcome,[13],inactive
same,outcome,[14],inactive
same,outcome,[15],inactive
same,outcome,[16],inactive
same,AC50,[17],17.1 µM (active)
same,outcome,[18],inactive
same,outcome,[19],inactive
same,AC50,[20],20 µM (active)
COc1cc(OC)nc(Sc2cccc(Cl)c2C(=O)O)n1,outcome,[1],inactive
same,outcome,[2],inactive
same,outcome,[3],inactive
same,outcome,[4],inactive
same,outcome,[5],inactive
same,outcome,[6],inactive
same,outcome,[7],inactive
same,outcome,[8],inactive
same,outcome,[9],inactive
same,outcome,[10],inactive
same,outcome,[11],inactive
same,outcome,[12],inactive
same,outcome,[13],inactive
same,outcome,[14],inactive
same,outcome,[15],inactive
same,outcome,[16],inactive
same,outcome,[17],inactive
same,outcome,[18],inactive
same,outcome,[19],inactive
same,outcome,[20],inactive
